Experimental data: PubChem BioAssay (NCATS)
Results filed as inconclusive are left out. The source made the active and inactive calls. Unless noted, calls come from the whole dose curve; as a rule, active = well fitted cell-killing curve with a large enough effect; inconclusive = small, poorly fitted or top-dose-only effect; inactive = flat fitted curve, though single readings scatter.

How the values were obtained:
[1] = Cell Viability - LYMP2-025 (AID 976);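 note: series mostly up to about 92 µM; plate controls were DMSO only for no effect and tetraoctylammonium bromide control for full effect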
In short: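 Acute cytotoxicity is scored as a concentration-dependent fall in intracellular ATP, measured by luciferase luminescence, in human lymphoblastoid LYMP2-025 cells exposed to compound for 24 hours at 37 C. AC50 values come from standard Hill fits.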

[2] = Cell Viability - LYMP2-002 (AID 977);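 note: series mostly up to about 92 µM; compound exposure lasted 24 h at 37 °C; plate controls were DMSO only for no effect and 92 µM tetraoctylammonium bromide for full effect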
In short: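 In this qHTS viability screen, 2500 human lymphoblastoid cells per well receive compound for 24 hr at 37 C, and luciferase-based ATP luminescence gives the viability signal. Tetraoctylammonium bromide serves as positive control.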

[3] = Cell Viability - LYMP2-007 (AID 979);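 note: cells exposed to compound for 24 h before reading; 0% = DMSO only and the negative end = 92 µM tetraoctylammonium bromide; nearly all actives have a fitted effect of over 60% in size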
In short: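 Cells are seeded at 2500 per well and rested 5 hr. Compounds are then added over a concentration series for 24 hr at 37 C. CellTiter-Glo is added for 30 min at room temperature before luminescence reading.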

[4] = Cell Viability - LYMP2-008 (AID 980); note: % is set by controls: 0 for no effect and ±100 for the full control effect; nearly all actives have a fitted effect of over 60% in size
In short: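 Cells seeded at 2500/well and rested 5 hr at 37 C; compounds added over a concentration range and incubated 24 hr at 37 C; CellTiter-Glo added, 30 min at room temperature; luminescence read and AC50 fitted with Hill model.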

[5] = Cell Viability - LYMP2-010 (AID 981); note: % is set by controls: 0 for no effect and ±100 for the full control effect; nearly all actives have a fitted effect of over 55% in size
In short: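 Steps: seed 2500 LYMP2-010 cells per well; incubate 5 hr at 37 C; add compound; incubate 24 hr at 37 C; add CellTiter-Glo, wait 30 min at room temperature; read luminescence. Concentration-response fitted to Hill equation for AC50.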

[6] = Cell Viability - LYMP2-012 (AID 982);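 note: cellular ATP by luciferase luminescence where a drop means cytotoxicity; cells exposed to compound for one day before reading; 0% = DMSO only and full loss = 92 µM tetraoctylammonium bromide; nearly all actives have a fitted effect of over 55% in size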
[7] = Cell Viability - LYMP2-014 (AID 983);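 note: series mostly up to about 92 µM; plate controls were DMSO only for no effect and 92 µM tetraoctylammonium bromide for full effect; nearly all actives have a fitted effect of over 50% in size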
In short: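 Cells are plated at 2500/well and left 5 hr at 37 C. Compounds are added across a concentration range and incubated 24 hr at 37 C in complete medium. CellTiter-Glo is added, and luminescence is read after 30 min at room temperature.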

[8] = Cell Viability - LYMP2-016 (AID 984); note: % is set by controls: 0 for no effect and ±100 for the full control effect; nearly all actives have a fitted effect of over 55% in size
In short: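 Concentration-dependent ATP depletion measured in LYMP2-016 lymphoblastoid cells, 24 h, 37 C; luciferase-based luminescent detection; Hill-equation AC50.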

[9] = Cell Viability - LYMP2-018 (AID 985);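 note: compound exposure lasted 24 hr at 37 °C; plate controls were DMSO only for no effect and tetraoctylammonium bromide at 92 µM for full effect; nearly all actives have a fitted effect of over 50% in size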
In short: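 Seed 2500 lymphoblastoid cells per well, incubate 5 hr at 37 C, add compound and incubate 24 hr at 37 C, add CellTiter-Glo, wait 30 min at room temperature, then read luminescence.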

[10] = Cell Viability - LYMP2-020 (AID 986);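 note: series mostly up to about 92 µM; plate controls were DMSO only for no effect and tetraoctylammonium bromide at 92 µM for full effect; nearly all actives have a fitted effect of over 55% in size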
In short: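 Seed 2500 cells per well and incubate 5 hr at 37 C. Add compounds at a concentration series and incubate 24 hr at 37 C. Add CellTiter-Glo, wait 30 min at RT, read luminescence, and fit a Hill curve for AC50.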

[11] = Cell Viability - LYMP2-022 (AID 987)
In short: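 Cells were seeded at 2500 per well, rested 5 hr at 37 C, and treated with titrated compounds for 24 hr at 37 C. Cellular ATP was then quantified by luciferase luminescence, and AC50 values were derived from Hill-modelled concentration-response curves.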

[12] = Cell Viability - LYMP2-024 (AID 988);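 note: plate controls were DMSO only for no effect and 92 µM tetraoctylammonium bromide for full effect; nearly all actives have a fitted effect of over 60% in size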
In short: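 qHTS cytotoxicity, human lymphoblastoid line, complete medium; 24 h cpd treatment, 37 C; CellTiter-Glo ATP luminescence readout; tetraoctylammonium bromide positive control; AC50 via Hill fit.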

[13] = Cell Viability - LYMP2-026 (AID 989); note: % is set by controls: 0 for no effect and ±100 for the full control effect; nearly all actives have a fitted effect of over 50% in size
In short: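 Cells are seeded at 2500 per well and held 5 hr at 37 C. Compounds are added in concentration series for 24 hr, then CellTiter-Glo reagent is applied and luminescence read.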

[14] = Cell Viability - LYMP1-002 - Assay at 40 hr (AID 994);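 note: 0% = DMSO only and full inhibition = 92 µM tetraoctylammonium bromide; nearly all actives have a fitted effect of over 60% in size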
In short: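 Cells are plated at 2500 per well and rested 5 hr at 37 C. Compounds are added and incubated 40 hr at 37 C. CellTiter-Glo reagent is added for 30 min at room temperature before luminescence is read.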

[15] = qHTS Assay for Identification of Small Molecule Inducers of Hypoxia Response (AID 2120; active = well fitted curve in the direction sought with a large enough effect in the signal ratio, with a control signal flat, not every such curve was filed as active; the % refers to the signal ratio; note: 0% is about no effect)
In short: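 Cell-based qHTS for reporter induction: hypoxia response element controlled beta-lactamase in ME-180 cells. Compounds incubated 17 h at 37 degrees C; activity from blue/green (460/530 nm) ratio, inducers ranked by AC50.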

[16] = molecular target: Estrogen receptor (Homo sapiens) (UniProt P03372); assay: qHTS assay for small molecule antagonists of estrogen receptor alpha signaling (AID 588513; active = well fitted curve in the direction sought with a large enough effect in the signal ratio, with a control signal flat, not every such curve was filed as active; the % refers to the signal ratio; note: % is set by controls: 0 for no effect and ±100 for the full control effect)
In short: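 Antagonist-mode qHTS in ER-alpha-UAS-bla HEK 293 cells: compound titration, 0.5nM estradiol for 18 h, CCF4 fluorescence, Hill-derived IC50.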

[17] = Cell Viability - LYMP2-006 (AID 978)
In short: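 In this cytotoxicity screen, the human lymphoblastoid line grew in complete medium with test compounds for 24 hr at 37 C. Cellular ATP served as the viability signal.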

[18] = Cell Viability - LYMP1-002 - Assay at 24 hr (AID 993); note: % is set by controls: 0 for no effect and ±100 for the full control effect
In short: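 Acute toxicity is measured as concentration-dependent loss of cellular ATP in a human lymphoblastoid line (Coriell LYMP1-002) after 24 h treatment in complete medium. ATP is quantified by luciferase luminescence and AC50 derived by Hill modelling.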

[19] = molecular target: Estrogen receptor (Homo sapiens) (UniProt P03372); assay: qHTS assay for small molecule agonists of estrogen receptor alpha signaling (AID 588514; calls by dose curve;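 note: 0% = vehicle only and 100% = reference agonist; nearly all actives have a fitted effect of over 70% in size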)
In short: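 Efficacy is expressed against 20 nM 17-beta-estradiol (100%) and DMSO basal (0%); EC50 from Hill equation. Assay: beta-lactamase reporter in ER-alpha-UAS-bla HEK 293 cells, 18 h compound incubation, CCF4 detection.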

[20] = molecular target: Androgen receptor (Homo sapiens) (UniProt P10275); assay: qHTS assay for small molecule agonists of androgen receptor signaling (AID 588515; active = well fitted curve in the direction sought with a large enough effect in the signal ratio, with a control signal flat; the % refers to the signal ratio; note: % is set by controls: 0 for no effect and ±100 for the full control effect); conditions: AR-UAS-bla HEK293, beta-lactamase ratio, agonist 16 h; hits give high values
In short: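 Stimulation of an AR-responsive β-lactamase reporter in GripTite HEK293 cells was measured after 16 h compound exposure at 37 °C, via CCF4 fluorescence after 2 h RT. EC50 from Hill fits, normalized to R1881 at 30 nM.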

Androgen receptor (Homo sapiens), sequence (P10275 whole entry, looked up): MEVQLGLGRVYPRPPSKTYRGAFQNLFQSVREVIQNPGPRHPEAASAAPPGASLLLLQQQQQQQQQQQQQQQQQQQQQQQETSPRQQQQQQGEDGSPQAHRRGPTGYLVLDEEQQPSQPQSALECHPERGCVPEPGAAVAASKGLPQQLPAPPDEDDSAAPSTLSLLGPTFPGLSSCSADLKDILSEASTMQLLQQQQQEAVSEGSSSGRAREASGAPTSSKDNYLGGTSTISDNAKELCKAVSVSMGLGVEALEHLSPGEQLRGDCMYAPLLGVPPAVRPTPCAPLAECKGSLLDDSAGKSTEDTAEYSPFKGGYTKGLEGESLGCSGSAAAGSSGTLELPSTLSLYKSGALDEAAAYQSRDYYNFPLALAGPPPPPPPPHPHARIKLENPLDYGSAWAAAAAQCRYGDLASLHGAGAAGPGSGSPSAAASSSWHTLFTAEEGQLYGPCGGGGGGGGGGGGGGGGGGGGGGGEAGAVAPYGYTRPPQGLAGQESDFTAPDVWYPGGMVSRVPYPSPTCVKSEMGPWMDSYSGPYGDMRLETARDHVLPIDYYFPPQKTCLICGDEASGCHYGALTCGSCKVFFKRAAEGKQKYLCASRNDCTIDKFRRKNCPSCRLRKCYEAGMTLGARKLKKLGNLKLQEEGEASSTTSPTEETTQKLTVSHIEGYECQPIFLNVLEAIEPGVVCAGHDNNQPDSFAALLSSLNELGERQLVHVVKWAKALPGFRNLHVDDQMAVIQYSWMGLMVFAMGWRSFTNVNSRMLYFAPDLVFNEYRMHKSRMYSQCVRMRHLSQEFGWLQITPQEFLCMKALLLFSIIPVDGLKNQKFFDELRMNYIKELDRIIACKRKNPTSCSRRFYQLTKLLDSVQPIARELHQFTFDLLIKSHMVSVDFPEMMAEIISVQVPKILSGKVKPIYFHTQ
Estrogen receptor (Homo sapiens), sequence (P03372 whole entry, looked up): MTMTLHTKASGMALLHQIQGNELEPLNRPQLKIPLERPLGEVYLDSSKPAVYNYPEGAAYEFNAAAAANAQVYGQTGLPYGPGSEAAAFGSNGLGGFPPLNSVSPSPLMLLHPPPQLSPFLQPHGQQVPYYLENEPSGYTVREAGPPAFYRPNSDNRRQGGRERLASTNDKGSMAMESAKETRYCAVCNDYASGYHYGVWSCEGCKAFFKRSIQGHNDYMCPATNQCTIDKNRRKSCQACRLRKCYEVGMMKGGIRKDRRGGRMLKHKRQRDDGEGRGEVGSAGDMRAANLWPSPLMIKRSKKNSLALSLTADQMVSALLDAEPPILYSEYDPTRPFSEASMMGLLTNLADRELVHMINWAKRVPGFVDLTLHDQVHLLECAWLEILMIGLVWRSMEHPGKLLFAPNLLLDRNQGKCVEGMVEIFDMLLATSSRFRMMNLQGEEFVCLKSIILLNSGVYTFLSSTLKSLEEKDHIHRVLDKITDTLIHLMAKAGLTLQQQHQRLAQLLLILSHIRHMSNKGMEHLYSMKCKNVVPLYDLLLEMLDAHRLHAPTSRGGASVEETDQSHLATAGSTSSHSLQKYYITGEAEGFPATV

C/C=C1\CC2C=CC1C2 (stereo not drawn)
inactive: Potency [1] | Potency [2] | Potency [3] | Potency [4] | Potency [5] | Potency [6] | Potency [7] | Potency [8] | Potency [9] | Potency [10] | Potency [11] | Potency [12] | outcome [13] | Potency [14] | outcome [15] | outcome [16]

CCC(C)(C)OC
inactive: Potency [1] | Potency [2] | Potency [17] | Potency [3] | Potency [4] | Potency [5] | Potency [6] | Potency [7] | Potency [8] | Potency [9] | Potency [10] | Potency [11] | Potency [12] | Potency [18] | Potency [14] | outcome [15] | outcome [16]

Cc1cc(C)cc(N)c1
inactive: Potency [1] | Potency [2] | Potency [17] | Potency [3] | Potency [4] | Potency [5] | Potency [6] | Potency [7] | Potency [8] | Potency [9] | Potency [10] | Potency [11] | Potency [12] | outcome [13] | Potency [18] | Potency [14] | outcome [15] | Potency [19] | activation [20] 2.27%

O=C(Cl)c1ccccc1[N+](=O)[O-]
inactive: Potency [1] | Potency [2] | Potency [17] | Potency [3] | Potency [4] | Potency [6] | Potency [7] | Potency [8] | Potency [9] | Potency [10] | Potency [11] | Potency [12] | outcome [13] | Potency [18] | Potency [14] | outcome [15] | activation [20] 6.98%

CCCCN(CCO)CCCC
inactive: Potency [1] | Potency [2] | Potency [17] | Potency [3] | Potency [4] | Potency [5] | Potency [6] | Potency [7] | Potency [9] | Potency [10] | Potency [12] | outcome [13] | Potency [18] | Potency [14] | outcome [15] | Potency [19]

Cc1c(C(=O)O)cccc1[N+](=O)[O-]
inactive: Potency [1] | Potency [2] | Potency [17] | Potency [3] | Potency [4] | Potency [6] | Potency [7] | Potency [8] | Potency [9] | Potency [10] | Potency [11] | Potency [12] | Potency [14] | outcome [15] | activation [20] -4.24%

C=C(C)C(=O)OCC(C)C
inactive: Potency [1] | Potency [2] | Potency [3] | Potency [4] | Potency [5] | Potency [6] | Potency [8] | Potency [9] | Potency [10] | Potency [11] | Potency [12] | Potency [18] | Potency [14] | outcome [15] | Potency [19]

O=C(O)c1ccc(Cl)c(Cl)c1
inactive: Potency [1] | Potency [2] | Potency [17] | Potency [3] | Potency [4] | Potency [5] | Potency [6] | Potency [7] | Potency [8] | Potency [9] | Potency [10] | Potency [11] | Potency [12] | outcome [13] | Potency [18] | Potency [14] | outcome [15] | Potency [19]

[O-]/[N+](=N\O)c1ccccc1
inactive: Potency [1] | Potency [2] | Potency [17] | Potency [3] | Potency [4] | Potency [5] | Potency [6] | Potency [7] | Potency [8] | Potency [9] | Potency [10] | Potency [11] | Potency [12] | Potency [14] | outcome [15] | Potency [19]

CNc1ccccc1
inactive: Potency [1] | Potency [2] | Potency [17] | Potency [3] | Potency [4] | Potency [5] | Potency [6] | Potency [7] | Potency [9] | Potency [10] | Potency [11] | Potency [12] | outcome [13] | Potency [18] | Potency [14] | outcome [15] | Potency [19]

C=Cc1ccc(C=C)cc1
inactive: Potency [1] | Potency [2] | Potency [17] | Potency [3] | Potency [4] | Potency [5] | Potency [6] | Potency [7] | Potency [8] | Potency [9] | Potency [10] | Potency [11] | Potency [12] | outcome [13] | Potency [18] | Potency [14] | outcome [15] | Potency [19]

C=C(C)C1CC=C(C)C(OC(C)=O)C1 (stereo not drawn)
inactive: Potency [1] | Potency [2] | Potency [17] | Potency [3] | Potency [4] | Potency [5] | Potency [6] | Potency [7] | Potency [8] | Potency [9] | Potency [10] | Potency [12] | outcome [13] | Potency [14] | outcome [15] | Potency [19]

CCCOCC(C)OCC(C)O (stereo not drawn)
inactive: Potency [1] | Potency [2] | Potency [17] | Potency [3] | Potency [4] | Potency [5] | Potency [6] | Potency [7] | Potency [8] | Potency [9] | Potency [10] | Potency [11] | outcome [13] | Potency [18] | Potency [14] | outcome [15] | activation [20] 12.1%

Cc1ccc(Cl)cc1
inactive: Potency [1] | Potency [2] | Potency [17] | Potency [3] | Potency [4] | Potency [5] | Potency [6] | Potency [8] | Potency [10] | Potency [11] | Potency [12] | outcome [13] | Potency [18] | Potency [14] | outcome [15] | Potency [19]

CCOc1ccccc1N
inactive: Potency [1] | Potency [2] | Potency [17] | Potency [3] | Potency [4] | Potency [5] | Potency [6] | Potency [7] | Potency [8] | Potency [9] | Potency [10] | Potency [11] | Potency [12] | outcome [13] | Potency [18] | Potency [14] | outcome [15] | Potency [19]

O=C(O)c1ccccc1C(=O)O
inactive: Potency [1] | Potency [2] | Potency [3] | Potency [4] | Potency [6] | Potency [7] | Potency [8] | Potency [10] | Potency [11] | Potency [12] | Potency [18] | Potency [14] | outcome [15] | Potency [19]

O=[N+]([O-])c1cccc(Cl)c1
inactive: Potency [1] | Potency [2] | Potency [17] | Potency [3] | Potency [4] | Potency [6] | Potency [7] | Potency [8] | Potency [9] | Potency [10] | Potency [11] | Potency [12] | outcome [13] | Potency [18] | outcome [15] | Potency [19]

OC1CCCC1
inactive: Potency [1] | Potency [2] | Potency [17] | Potency [3] | Potency [4] | Potency [5] | Potency [6] | Potency [7] | Potency [9] | Potency [10] | Potency [11] | Potency [12] | outcome [13] | Potency [18] | Potency [14] | outcome [15] | Potency [19]
